An excerpt weighted towards active compounds, which were near 1.1% of everything screened.
TrxR1 substrate: is turned over as a substrate by rat TrxR1; O89049; purified TrxR1 substrate turnover, NADPH consumption readout; Potency, µM (doses to about 114 µM), for the others: at the highest dose activity change, negative = substrate turnover; 0.01% of 390,000 active; note: nearly all actives have a fitted effect of over 50% in size
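Rat TrxR1, dispensed at 90 nM, was prereduced with 400 uM NADPH (final) for 5 min at ~22 deg C, then incubated with compound 15 min before 400 uM selenite. A first-read NADPH fluorescence drop versus no-compound background flagged substrates.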
rTrxR1 inhibitor: inhibitors of rat thioredoxin reductase 1; recombinant rTrxR1, NADPH fluorescence consumption, selenite substrate; Potency, µM (titrated, usually from 114 µM), without a hit: top-dose activity change, negative = inhibition, most hits filed as inhibitors; AID 588453; O89049; 1% of 390,000 active; note: nearly all actives have a fitted effect of over 65% in size
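Rat TrxR1 (90 nM in the dispensed reagent) was pre-reduced with 400 uM NADPH for 5 min at room temperature, then incubated with compound for 15 min. After 400 uM selenite was added, NADPH fluorescence (Ex 340/Em 450 nm) was followed for 8 min.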
Eya2 phos inh: Eya2 (human) phosphatase inhibition; recombinant Eya2, OMFP fluorescence dephosphorylation (OMFP is methylfluorescein phosphate); Potency, µM (top dose mostly 76.9 µM), inactives show top-dose activity, negative = inhibition, hits mostly inhibitors; 0.006% of 330,000 active; AID 488837
Target sequence (O00167 whole entry, looked up): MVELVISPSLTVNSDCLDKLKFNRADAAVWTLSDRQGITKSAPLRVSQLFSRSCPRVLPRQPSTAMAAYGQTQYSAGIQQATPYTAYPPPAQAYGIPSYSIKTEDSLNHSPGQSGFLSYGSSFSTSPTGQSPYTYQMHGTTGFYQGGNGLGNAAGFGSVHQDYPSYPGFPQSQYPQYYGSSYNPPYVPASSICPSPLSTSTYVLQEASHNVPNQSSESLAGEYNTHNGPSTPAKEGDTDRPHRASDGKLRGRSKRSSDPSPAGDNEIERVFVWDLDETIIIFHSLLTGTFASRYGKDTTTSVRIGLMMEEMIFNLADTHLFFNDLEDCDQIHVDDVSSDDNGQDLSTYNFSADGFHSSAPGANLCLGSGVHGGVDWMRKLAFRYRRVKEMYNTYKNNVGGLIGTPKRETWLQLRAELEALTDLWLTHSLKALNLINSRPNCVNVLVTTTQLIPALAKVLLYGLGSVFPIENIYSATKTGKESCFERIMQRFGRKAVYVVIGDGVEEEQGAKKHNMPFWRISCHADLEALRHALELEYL
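Eya2 (0.2 uM) preincubated 10 min at ambient with compound, then OMFP substrate added at 50 uM; 10 min reaction in 50 mM HEPES pH 7.5, 50 mM NaCl, 5 uM MgCl2, 0.05% BSA, 1 mM DTT. Fluorescence read at Ex 485/Em 525 nm.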
mIDH1 inhibitor: human IDH1 R132H inhibition. IDH1-R132H enzyme, NADPH consumption, diaphorase/resazurin fluorescence. Potency, µM (series often up to 76.6 µM), for the others: at the top dose activity change, negative = inhibition, actives largely listed as inhibitors. 0.093% of 390,000 active. AID 602179; note: nearly all actives have a fitted effect of over 65% in size
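IDH1-R132H (0.5 ug/mL) preincubated 30 min with compound, then NADPH (0.016 mM) and alpha-KG (2 mM) added; 80 min at RT, pH 7.5. Remaining NADPH coupled via diaphorase/resazurin to fluorescence (540/590 nm); concentration-response curves normalized to no-enzyme control.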
RGS4 inhibitor: inhibitors of human regulator of G protein signaling 4. 0.039% of 390,000 active. P49798. Transcreener GDP fluorescence polarization, RGS4-accelerated GTP hydrolysis. Potency, µM (doses to about 114 µM), for the others: top-dose activity change, negative = inhibition, hits mostly inhibitors; note: nearly all actives have a fitted effect of over 75% in size
Target sequence (P49798 whole entry, looked up): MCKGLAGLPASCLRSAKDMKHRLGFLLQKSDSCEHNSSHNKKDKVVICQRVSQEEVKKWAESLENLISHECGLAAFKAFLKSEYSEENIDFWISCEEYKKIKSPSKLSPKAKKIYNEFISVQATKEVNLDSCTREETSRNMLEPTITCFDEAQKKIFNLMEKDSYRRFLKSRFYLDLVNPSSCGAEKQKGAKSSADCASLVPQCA
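MLSMR compounds (23 nl, pin-transferred) preincubated 10 min at room temperature with a 500nM (2x) first reagent, then RGS4 at 900nM (2x) plus Transcreener GDP mix added; fluorescence polarization (620/688 nm) read before and after 90 min at 30 °C.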
* = called active by the depositor; ? = inconclusive; / = no result shown; ! = not active in a repeat; [ ] = remark or other dose. Calls come from the whole dose curve; as a rule, active = well fitted curve in the direction sought with a large enough effect; inconclusive = small, poorly fitted or top-dose-only effect, or another doubt; inactive = no such curve, though single readings can be large; an effect the other way counts as inactive or inconclusive. % is set by controls: 0 for no effect and ±100 for the full control effect; potency is the fitted concentration of half-maximal effect.

SMILES	TrxR1 substrate	rTrxR1 inhibitor	Eya2 phos inh	mIDH1 inhibitor	RGS4 inhibitor
COc1ccccc1C(OC(=O)c1cccs1)C(=O)NCc1ccco1 (stereo unspecified)	4%	16µM*	-3%	10%	?
S=C(NCCCN(Cc1ccc(Cl)cc1)c1ccc(-c2ccccc2)cn1)NCCCN(Cc1ccc(Cl)cc1)c1ccc(-c2ccccc2)cn1	11%	14%	/	/	-17%
Cc1ccnc(SCc2cc(=O)c(OC(=O)c3ccc(S(=O)(=O)N(C)C)cc3)co2)n1	2%	10µM*	0%	-2%	-18%
CC[N+]1(C)CCC(O)(/C=C/c2ccccc2)C(C(=O)/C=C/c2ccccc2)C1 (stereo unspecified)	11%[11.4 µM]	0.32µM*	/	3%	-140%
COc1ccc(NC(=O)CCCS(=O)(=O)c2nc(-c3ccc(OC)c(OC)c3)cc(C(F)(F)F)n2)cc1OC	-5%	25µM*	/	11%	-34%
Cc1ccc(S(=O)(=O)Cc2ccc(C(=O)O)o2)cc1	0%	25µM*	14%	7%	-30%
O=[N+]([O-])c1c(Nc2ccccn2)cc(Cl)c2nonc12	-12%	1.3µM*	2%	1%	?
COc1ccc(CNC(=O)/C=C/c2ccco2)cc1OC	3%	?	14%	0%	-36%
Cc1ccc(C(=O)N2CCN(c3ccc(NC(=O)c4ccc(Br)o4)cc3)CC2)cc1	2%	-10%	9%	-4%	22%
CC(=O)c1cccc(NC(=O)CN2C(=O)CCc3cc(S(=O)(=O)N4CCCCC4)ccc32)c1	-1%[57.1 µM]	2%[57.1 µM]	/	-16%	14%
COc1ccc(NC2=CC(c3ccc(OC)c(OC)c3)N(c3ccc(OC)cc3)C2=O)cc1 (stereo unspecified)	-10%	?	8%	8%	-7%
CC(C)(C)C(=O)NC(=S)Nc1cc(C(=O)O)ccc1Cl	-2%[57.1 µM]	-8%[57.1 µM]	-5%	-2%	-35%[11.4 µM]
CCOc1cc(/C=C2\CN(C)C/C(=C\c3ccc(O)c(OCC)c3)C2=O)ccc1O	-16%	56µM*	4%	-1%	-40%
CC(=O)Nc1ccc(S(=O)(=O)Nc2ccc(Cc3ccncc3)cc2)cc1	0%	16%	1%	2%	28%
Cc1ccc(-c2nn3c(C)nnc3s2)cc1NC(=O)c1ccc(-c2ccc(Cl)cc2Cl)o1	112%	13%	-7%	1%	?
COC/C=C/C1=CC2=CC(=O)C(C)(OC(=O)C3CCCC3)C(=O)C2=CO1 (stereo unspecified)	10%[57.1 µM]	13µM*	3%	-3%	-53%
O=C(CCN1CCCCC1)c1ccc2c(c1)OCCO2	21%	0.32µM*	18%	2%	?
COC(=O)N1C(=O)[C@](CC(C)C)(c2ccccc2)N1C(=O)OC	-6%	2µM*	2%	-8%[38.3 µM]	-25%
CCN1C(=O)CSc2ccc(C(=O)OC)cc21	4%[57.1 µM]	7%[57.1 µM]	2%	-3%	20%
O=C(NCc1ccco1)C(c1ccccc1)N(CC1CCCO1)C(=O)Cn1nnc2ccccc21 (stereo unspecified)	4%	-12%	4%	-1%	-2%
C/C=C/C(=O)N1CC2(CC(c3cccc(NC(=O)CCCCC)c3)=NO2)C[C@H]1C(N)=O (stereo partly specified)	/	/	-3%	/	/
CCN(CC)c1ccc(C2C(C(=O)Nc3ccccn3)=C(C)NC3=C2C(=O)CC(C)(C)C3)cc1 (stereo unspecified)	11%	6%[57.1 µM]	2%	2%	-21%[11.4 µM]
O=C(CN1C(=O)S/C(=C\c2cccs2)C1=O)Nc1ccc(O)c(C(=O)O)c1	-23%	-25%	0%	3%	8%
COC(=O)c1sc(N)c(C(=O)OC)c1Cn1ncc(Cl)c(Cl)c1=O	1%[57.1 µM]	2.5µM*	-6%	-3%	-26%
CC(C)C[C@H](NC(=O)CCn1nnc2ccccc2c1=O)C(=O)O	1%[57.1 µM]	34%[57.1 µM]	-13%	6%	-46%[56.9 µM]
SMILES	TrxR1 substrate	rTrxR1 inhibitor	Eya2 phos inh	mIDH1 inhibitor	RGS4 inhibitor
CCSc1ncc(Cl)c(C(=O)Nc2ccc(S(=O)(=O)N3CCCCC3CC)cc2)n1 (stereo unspecified)	-5%	10%	/	-30%	-19%
O=C(CCN1CCC(c2ccccc2)C1)c1ccccc1 (stereo unspecified)	6%[2.29 µM]	?	-2%	0%	-10%
COc1ccccc1NS(=O)(=O)c1cccc(C(=O)N/N=C/c2ccc([N+](=O)[O-])o2)c1	-10%	40µM*	-14%	14%	-30%
COc1ccccc1NC(=O)CCCCCN1C(=O)c2cccc([N+](=O)[O-])c2C1=O	-14%	-4%	12%	10%	-2%
CCC(=O)N(CCC(c1ccc(C)cc1)c1ccco1)Cc1ccco1 (stereo unspecified)	-2%	35µM*	-28%	-7%	-49%
Cc1ccc(-n2c(CCC(=O)O)ccc2-c2cccs2)cc1C	15%	45µM*	19%	-2%	?
CC(=O)N(C1CC(C)C(C#N)(C#N)C1(C#N)C#N)N(C)C (stereo unspecified)	12%[57.1 µM]	1.6µM*	15%	4%	?
O=C(O)CCCN1C(=O)/C(=C\c2ccco2)SC1=S	7%[57.1 µM]	22µM*	4%	-8%	?
CCOc1ccc(NC(=O)c2cc(CN3CCCC3)on2)cc1	-5%[57.1 µM]	4%[57.1 µM]	/	8%	3%
CCCS(=O)(=O)c1nc(S(=O)(=O)c2ccc(C)cc2)c(NCc2ccccn2)s1	1%	20µM*	-6%	11%	-22%
Cc1ccc(/C=C2\C(=O)ON=C2c2ccccc2)o1	-11%	17%[57.1 µM]	1%	8%	-37%
Cn1c(=O)oc2cc(S(=O)(=O)NCc3ccncc3)ccc21	-5%	6%	9%	-3%	9%
O=C1C=CC(=Nc2ccc3c(c2)Cc2cc(F)ccc2-3)O1	6%	3.2µM*	/	3%	?
COc1ccccc1S(=O)Cc1ccc(C(=O)NC2CCCC2)o1 (stereo unspecified)	4%	?	-13%	7%	-23%
CCOC(=O)c1c(-c2ccc(C)o2)csc1NC(=O)CSc1ncn[nH]1	-5%	40µM*	4%	7%	?
CCOC(=O)/C=C1\CC(C(=O)OCC)Oc2c(OC)cccc21 (stereo unspecified)	3%	28µM*!	2%	6%	?
CCCc1cc(=O)oc2cc(C)cc(OCC(=O)Nc3ccccn3)c12	17%	27%	1%	3%	-28%
Cn1nc(-c2ccccn2)nc2c(=O)n(C)c(=O)nc1-2	35µM*	?	-19%	29%	-27%
CCC(C)(C)NC(=O)C(c1ccc(C)cc1)N(Cc1ccco1)C(=O)Cn1nnc2ccccc21 (stereo unspecified)	-6%	-3%	1%	-14%	-6%
CCOC(=O)C1CCCN(C(=O)c2sc3nc(-c4ccc(OC)cc4)cn3c2C)C1 (stereo unspecified)	5%	-2%	-1%	-7%	-44%
Cc1cc(OCC(=O)Nn2cnnc2)c(C)cc1Br	-9%	14µM*	7%	12%	24%
Cc1nnc(Sc2nc3ccccc3o2)c2ccccc12	-1%	8.9µM*	-18%	7%	?
Cc1ccccc1C(=O)OCc1cc(=O)n2c(C)csc2n1	0%[57.1 µM]	1%[57.1 µM]	/	-6%	-1%

Screens from PubChem BioAssay.
